High-throughput results (PubChem)
A selection: hits, their analogues and other compounds. The true share with any hit is near 19%.
TGFb inhibitor – qHTS for Inhibitors of TGF-b | HepG2 CAGA-GFP TGF-b/SMAD3 reporter, GFP fluorescence, 18 h; TGF-beta stimulated, 500 pg/mL final | Potency, µM (top dose mostly 46.1 µM), for the others: top-dose activity, negative = inhibition, usual class: inhibitors | 410,000 compounds, 1.2% hits; note: potency is the fitted concentration of half-maximal effect; % is set by controls: 0 for no effect and ±100 for the full control effect; nearly all actives have a fitted effect of over 65% in size
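Inhibition of TGF-beta-driven CAGA-GFP reporter expression in HEPG2 cells is measured by cellular GFP fluorescence after 18 h stimulation with 500 pg/mL recombinant TGF-beta in 1% FBS medium at 37 degrees C.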
IL-1B inflam inh – qHTS for Inhibitors of Inflammasome Signaling: IL-1-beta AlphaLISA Primary Screen; THP-1 LPS/ATP IL-1B secretion, AlphaLISA, 16 h; stronger effect = lower value; AID 743279, 2014; activity change, % at 57.5 µM; 360,000 compounds, 4.7% hits; in the data active = activity change below about -50%; inconclusive = mostly about -30% to -49%; note: % is set by controls: 0 for no effect and ±100 for the full control effect
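THP-1 cells pretreated 1 hr with compounds (up to 57.5 uM final), then stimulated with LPS (250 ng/mL final) plus ATP (1.25 mM final); secreted IL-1B measured by AlphaLISA after 16 hr, decreased signal indicating inhibition.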
TDP1 cell noCPT – qHTS for Inhibitors of human tyrosyl-DNA phosphodiesterase 1 (TDP1): qHTS in cells in absence of CPT; DT40 Tdp1-/- hTDP1 cells, no CPT, ATP luminescence, 48 h; Potency, µM (series often up to 46.2 µM), inactives show top-dose activity change, negative = growth inhibition, hits mostly inhibitors; 420,000 compounds, 15% hits; AID 686978, 2013; note: potency is the fitted concentration of half-maximal effect; % is set by controls: 0 for no effect and ±100 for the full control effect; nearly all actives have a fitted effect of over 55% in size
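Camptothecin absent (DMSO only). Human TDP1-complemented DT40 knockout cells, 400 cells/well, 37 °C for minimum 48 hr; ATP measured via CellTiter-Glo, 30 min dark incubation, luminescence.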
HepG2 viability – qHTS for Inhibitors of TGF-b: Cytotox Counterscreen. HepG2 CAGA-GFP viability, ATP luminescence, 18 h. Potency, µM (titrated, usually from 46.1 µM), for inactives: at the top dose activity change, negative = cytotoxicity, hits mostly cytotoxic. 410,000 compounds, 0.76% hits. AID 588856, 2011; note: potency is the fitted concentration of half-maximal effect
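CellTiter-Glo luminescence gave cytotoxicity after 18 hours at 37 degrees C. The cells were HepG2 CAGA-GFP in 1% FBS DMEM, stimulated with 500 pg/mL TGF-beta after compound addition. %Activity was normalised to no-cell wells (complete cell-killing) and DMSO (no toxicity), and curves were fitted and classified.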
TDP1 cell CPT – qHTS for Inhibitors of human tyrosyl-DNA phosphodiesterase 1 (TDP1): qHTS in cells in presence of CPT; chicken DT40 Tdp1-/-;hTDP1 cells + 20 nM CPT, ATP luminescence, 48 h; AID 686979, 2013; 420,000 compounds, 12% hits; Potency, µM (top dose mostly 46.2 µM), for the others: at the highest dose activity change, negative = growth inhibition, usual class: inhibitors; note: potency is the fitted concentration of half-maximal effect; % is set by controls: 0 for no effect and ±100 for the full control effect; nearly all actives have a fitted effect of over 55% in size
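Cell growth measured by CellTiter-Glo luminescence after a minimum 48 h, 37 C compound exposure with 20 nM CPT in Tdp1-knockout DT40 cells stably expressing hTDP1, seeded 400/well; qHTS titration format.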
ASM inhibitor – Inhibitors of Secretory Acid Sphingomyelinase (S-ASM): qHTS; placental ASM, HMU-PC fluorogenic substrate, 60 min; Potency, µM (titrated, usually from 57.5 µM), inactives show top-dose activity change, negative = inhibition, actives largely listed as inhibitors; 340,000 compounds, 0.006% hits; AID 504937, 2011; note: potency is the fitted concentration of half-maximal effect
Target sequence (P17405 47-631 limits assumed): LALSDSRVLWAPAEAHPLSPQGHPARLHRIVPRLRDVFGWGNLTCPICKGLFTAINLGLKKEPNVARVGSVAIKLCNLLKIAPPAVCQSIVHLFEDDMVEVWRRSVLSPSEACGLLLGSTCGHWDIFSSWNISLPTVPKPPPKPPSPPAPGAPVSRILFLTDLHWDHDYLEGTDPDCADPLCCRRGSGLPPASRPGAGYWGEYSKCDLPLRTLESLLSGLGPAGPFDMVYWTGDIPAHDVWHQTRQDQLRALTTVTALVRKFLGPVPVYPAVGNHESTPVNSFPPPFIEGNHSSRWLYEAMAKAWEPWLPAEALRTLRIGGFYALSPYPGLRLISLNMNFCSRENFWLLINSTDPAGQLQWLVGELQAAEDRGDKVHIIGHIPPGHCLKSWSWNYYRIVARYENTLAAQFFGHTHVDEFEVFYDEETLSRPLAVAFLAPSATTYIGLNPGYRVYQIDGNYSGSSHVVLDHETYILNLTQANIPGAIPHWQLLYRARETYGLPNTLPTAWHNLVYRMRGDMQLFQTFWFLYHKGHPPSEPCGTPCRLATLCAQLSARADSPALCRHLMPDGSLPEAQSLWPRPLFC
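Fluorescence read-out (Ex 386 nm, Em 447 nm) after stopping the reaction at pH 10. Enzyme: ASM from human placenta; substrate HMU-PC0, 9 uM final; 60 min, 37 °C. Compound preincubation 10 min, ambient temperature.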
Active calls of the source: *; u = inconclusive; x = no result given; [ ] = another dose, or the depositor's remark. Unless noted, calls come from the whole dose curve; as a rule, active = well fitted curve in the direction sought with a large enough effect; inconclusive = small, poorly fitted or top-dose-only effect, or another doubt; inactive = no such curve, though single readings can be large; an effect the other way counts as inactive or inconclusive.

SMILES | TGFb inhibitor | IL-1B inflam inh | TDP1 cell noCPT | HepG2 viability | TDP1 cell CPT | ASM inhibitor
Cc1ccc(N(CC(=O)NCCc2ccc(Cl)cc2)S(=O)(=O)N(C)C)cc1 | -24% | x | u | -1% | u | x
O=C1[C@H](Cc2ccccc2)NCCCC[C@H](c2ccc(Cl)cc2)N1Cc1ccc(Cl)cc1 | u | u | 18µM* | -20% | 23µM* | -20%
CCOc1ccc(OCCCC(=O)N(C)CC(=O)Nc2ccccc2Br)cc1 | 1% | 17 | u | -21% | u | -4%
CCCCCCOC(=O)/C=C/c1c(C)[nH]c(=O)[nH]c1=O | 3% | 31 | 4.6µM* | 9% | u | -4%
Cc1ccccc1NC(=S)NCc1ccc(F)cc1 | 3% | -17 | u | -17% | 2% | 0%
COc1cc(C(=O)N2CCC(c3nc4ccccc4s3)CC2)cc(OC)c1OC | -30% | x | 21µM* | -1% | u | x
O=C(COC(=O)c1cccc(O)c1)Nc1ccc(OC(F)F)cc1 | -17% | -7 | -28% | -1% | 2% | -5%
CCCCCCCCN1C(=O)[C@H](CC(=O)N2CCSCC2)C[C@@]2(C(=O)OC)CC(C)(C)CC=C12 | x | -20 | 16µM* | x | u | x
Cc1cc(C)n(-c2ccc(C(=O)N3CCN(S(=O)(=O)c4ccc(C(C)C)cc4)CC3)cc2)n1 | -2% | u | 15µM* | -14% | u | -10%
C=CCN1C(=O)/C(=N/n2cnnc2)c2ccccc21 | 0% | 58 | 4.6µM* | -2% | 5.8µM* | -1%
CC(=O)Nc1ccc(S(=O)(=O)N2CCN(Cc3cccs3)CC2)cc1 | -3% | -3 | u | -4% | u | -1%
COc1c2c(c(C(=O)/C=C/C(C)=C/c3ccccc3)c3c1OCO3)CCN(C)C2 | x | x | -18%[9.04 µM] | x | -9%[9.04 µM] | x
CN(C)C1=NCCN1CC1CCCCCC1 | -7% | -1 | u | -20% | -22% | 2%
Nc1ncnc2c1ncn2[C@@H]1O[C@H](C(=O)NC2CC2)[C@@H](O)[C@H]1O | x | x | 4% | x | -6% | x
CCOc1ccc(-n2ccnc(SCC(=O)Nc3ccc(OC)cc3OC)c2=O)cc1 | u | -10 | 23µM* | -8% | 21µM* | 52%
CCOC(=O)c1c(CSc2ccc(C)cc2)n(C)c2cc(Br)c(O)c(CN(C)C)c12 | u | 0 | 8.2µM* | -52% | u | -27%
CC1=NN(C(N)=S)C(=O)C1N=Nc1ccccc1[N+](=O)[O-] (stereo unspecified) | -3% | 16 | -20% | 4% | u | x
COc1ccc(C(=O)C(C)Oc2cccc(NC(=O)c3cccc([N+](=O)[O-])c3)c2)cc1 (stereo unspecified) | -19% | -18 | 21µM* | 4% | u | -7%
CSc1ccc(/C=C2\C=Cc3cc([N+](=O)[O-])ccc32)cc1 | 3% | x | 16µM* | -3% | 11µM* | x
O=C(c1ccccc1)c1ccc(Cn2cc(-c3ccccc3)nn2)cc1 | u | 55 | 7.3µM* | -27% | 7.3µM* | -10%
FC(F)(F)c1cnc(COc2cc(Cl)cc(Cl)c2)c(Cl)c1 | 11% | -74* | -29% | 9% | -20% | -1%
Cc1ccnc(NCc2ccc(Cl)cc2)c1 | 9% | -58* | u | 1% | u | 1%
CC(C)/C(=N\NC(=O)Nc1ccccc1)c1ccccc1 | 13% | 13 | -19% | -4% | -1% | 0%
Fc1ccc(NC(=S)Nc2ccc(Br)cc2)cc1 | u | -93* | 9.2µM* | -57% | 8.2µM* | -5%
COc1ccc(Cc2nc3ccc(C(=O)NCCCN4CCN(C)CC4)cc3o2)cc1 | -23% | x | u | -33% | u | x
SMILES | TGFb inhibitor | IL-1B inflam inh | TDP1 cell noCPT | HepG2 viability | TDP1 cell CPT | ASM inhibitor
Cc1ccc(S(=O)(=O)N2[C@@H](c3cccc(Cl)c3)C(C(=O)OC(C)(C)C)=CC[C@H]2c2cccc(Cl)c2)cc1 | 1% | 6 | 12µM* | -5% | 9.2µM* | x
CCc1c(C)c2cc3c(c(C)c2oc1=O)OCN(CCc1ccc(OC)c(OC)c1)C3 | 25% | x | u | -18% | u | x
O=C(O)C1CC(c2ccccc2)=Nc2ccccc2S1 (stereo unspecified) | 12% | -28 | -8% | 33% | -20% | -3%
COc1ccc(NC(=O)c2cc(C3CCCCN3C(=O)OCCF)on2)c(C)c1 (stereo unspecified) | -1% | 13 | u | -7% | u | x
O=Cc1ccc(Oc2ncccn2)cc1 | 3% | 0 | 8% | 12% | 6% | -1%
COc1ccc(/C=C2\C(=O)N(c3c(Cl)cc(Cl)cc3Cl)N=C2NC(=O)c2cccc([N+](=O)[O-])c2)cc1 | 0% | -105* | u | 2% | 18µM* | 3%
N#C/C(=C(\O)Cc1ccccc1)c1nc2ccccc2[nH]1 | -15% | 0 | u | -23% | u | 0%
CCOc1cccc(C(=O)NC(=S)Nc2ccccc2)c1 | 0% | 14 | u | -25% | u | -2%
CC(=O)OCC(=O)[C@@]12OC(C)(C)OC1CC1C3CC(F)C4=CC(=O)C=C[C@@]4(C)[C@@]3(F)C(O)C[C@]12C (stereo partly specified) | x | x | -1% | x | 8% | x
CCN(Cc1ccccc1)c1ccc(/C=N/NC(=O)c2cccc(S(=O)(=O)N3CCOCC3)c2)cc1 | 0% | 5 | 13µM* | -10% | u | 16%
Cc1noc(C)c1S(=O)(=O)NCCc1csc2nc(-c3ccc(Cl)cc3)nn12 | -4% | x | 12µM* | -16% | 23µM* | x
COCCCn1c(SCC(=O)Nc2ccc(C(C)=O)cc2)nc2ccccc2c1=O | 17% | -20 | 21µM* | -25% | u | -2%
OC(c1ccc(-c2ccccc2)cc1)c1ncc(-c2ccc(C(F)(F)F)cc2)[nH]1 (stereo unspecified) | u | -11 | u | -113% | u | x
Cc1ccc2oc(=O)n(CCNC(=O)Nc3ccccc3Cl)c2c1 | u | x | u | -9% | 18µM* | x
CCCNC(=O)c1ccc(CN2CCc3ccccc3C2)cc1 | -1% | 2 | -24% | -16% | -10% | 7%
